# Laboratory results as given in PubChem BioAssay AID1671188 (National Center for Advancing Translational Sciences (NCATS), 2021).
# Values joined by “and” are separate entries in the source; they are usually repeats but may differ in a detail not shown here. Identical values can stand only once. The campaign covered roughly 100,000 compounds. About 250 (0.25%) were called active. About 7% were inconclusive and are not listed. Calls come from the whole dose curve; as a rule, active = well fitted inhibition curve with a large enough effect; inconclusive = small, poorly fitted or top-dose-only effect; inactive = flat fitted curve, though single readings scatter. Only a selection was taken, and actives are over-represented in it overall. Some compounds were tested as several samples or in several runs, with calls that do not always agree.
# Biological target: Alanine aminotransferase 2 (Homo sapiens) (UniProt Q8TD30)
# Sequence (Q8TD30 whole entry, looked up): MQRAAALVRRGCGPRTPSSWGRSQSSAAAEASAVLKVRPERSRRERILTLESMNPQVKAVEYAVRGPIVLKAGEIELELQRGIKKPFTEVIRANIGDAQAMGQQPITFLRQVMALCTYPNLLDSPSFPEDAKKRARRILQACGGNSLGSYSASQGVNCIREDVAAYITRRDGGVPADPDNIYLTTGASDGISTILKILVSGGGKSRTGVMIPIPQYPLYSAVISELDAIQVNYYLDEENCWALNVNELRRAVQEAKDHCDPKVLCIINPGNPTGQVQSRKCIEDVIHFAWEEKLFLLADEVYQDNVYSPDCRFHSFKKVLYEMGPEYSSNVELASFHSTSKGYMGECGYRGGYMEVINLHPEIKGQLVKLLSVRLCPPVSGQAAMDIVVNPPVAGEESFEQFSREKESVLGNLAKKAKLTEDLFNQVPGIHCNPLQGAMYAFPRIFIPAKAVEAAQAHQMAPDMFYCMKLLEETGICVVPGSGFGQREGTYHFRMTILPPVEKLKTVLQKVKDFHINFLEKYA
# Assay: Primary qHTS assay for inhibitors of Glutamate pyruvate transaminase 2 (GPT2); note: nearly all actives have a fitted effect of over 60% in size
# Details: Recombinant GPT2, coupled pyruvate oxidase/HRP Amplex Red fluorescence; series mostly up to 57.7 µM; activity change, negative = inhibition: at the top concentration
# Experimental: Assay Provider: Zhenghe John Wang Ph.D.
# Case Western Reserve University, Cleveland OH
# Glutamate pyruvate transaminase 2 (GPT2) catalyzes the reversible transamination of glutamate and pyruvate to provide a-ketoglutarate and alanine. We have optimized an assay for GPT2 enzymatic activity that couples pyruvate formation to detection of fluorescence using an established pyruvate oxidase/horseradish peroxidase / Amplex Red system.
# Screening conditions were 250uM a-KG, 2mM L-alanine, and 10ng/uL GPT2 in […] of solution; 10uL of Amplex reaction mix (outlined below) were added so that final concentrations of Amplex reagents in 50uL were 0.2mM ThPP, 0.2U/mL PO and HRP, and 50uM Amplex.
# NOTE: The volume of GPT2 in the system depends on the activity of it. The activity is different every batch. You need to test the activity before the assay. For full plate assay with automation, plate 20uL of GPT2 buffer to pin into, then add 10uL of GPT2 dilution followed immediately by 10uL of substrate dilution. 2 Columns of the plate were devoted to GPT2 buffer ([…] PH7.5, 0.0001% Tween) + 50uM AOA (known GPT2 inhibitor) to serve as a positive control. Complete the assay as normal. Amplex-red buffer: […] PH7.5, 1 mM EDTA, 1 mM MgCl2.
# 1. Combine a-KG and L-alanine at desired concentrations and incubate for at least 10 minutes at 37C. Stocks of L-alanine and a-KG are diluted in distilled water. However, the stocks were diluted in GPT2 buffer for the assay.
# 2. Prepare GPT2 dilution at the desired concentration in GPT2 buffer.
# 3. Plate 40uL of GPT2 dilution with 40uL of substrate dilution and let incubate for 30 minutes at room temperature.
# 4. Add 20uL of Amplex reaction mix prepared as follows: 1.5uL 200U/mL Horseradish Peroxidase, 200mM Thiamine Pyrophosphate, 200U/mL Pyruvate Oxidase; 7.5uL 10mM Amplex Red; 288uL Amplex Buffer.
# 5. Incubate for 30 minutes at room temperature in the dark, then image using AM_Amplex_Fluorescence on plate reader nearest the window.
# % is set by controls: 0 for no effect and ±100 for the full control effect; potency is the fitted concentration of half-maximal effect.
SMILES,"activity change, negative = inhibition",outcome,Potency
O=C(Nc1ccccc1)N1CCCC(C(=O)N2CCCC(c3nc4ncccc4[nH]3)C2)C1 (centres undefined),-5.86% (inactive),–,–
Cc1ccc2c(C)c(C(=O)N3CCCC3c3nc(C(C)C)no3)oc2c1C (centres undefined),3.09% (inactive),–,–
O=C(NCc1cccnc1)[C@@H]1C[C@@H](O)CN1C1CCN(C(=O)C2(c3ccccc3)CC2)CC1,–,inactive,–
O=C(Nc1cccc(F)c1)N1CCC2(CC1)SCC(=O)N2Cc1ccco1,2.45% (inactive),–,–
CC(C)c1noc(-c2cn(C3CCN(C(=O)c4cccc(C#N)c4)C3)nn2)n1 (centres undefined),–,inactive,–
COc1cc2c(cc1OC)C(CNC(=O)c1cccc(Cl)c1)N(C(=O)Nc1ccccc1)CC2 (centres undefined),–,inactive,–
COCCn1nc2n(c1=O)CCN(C(=O)c1ccco1)CC2,–,inactive,–
Cc1nc([C@H]2CCN(Cc3ccoc3)C[C@H]2NC(=O)C2CC2)n[nH]1,-0.884% (inactive),–,–
Cc1cccc(-c2cccc(CN3CCC(NC(=O)Cc4ccc(F)cc4)CC3)c2)c1,-5.21% (inactive),–,–
O=C(NCc1ccc(Cl)nc1)c1cnn2ncccc12,0.0904% [at 88.5 µM] (inactive),–,–
N#Cc1ccc(CN2CCC3(Cc4ccccc4NC3=O)C2)cc1 (centres undefined),–,inactive [at 88.5 µM],–
COCCN1CC(CO)C2(CCN(Cc3cnn(C(C)C)c3)CC2)C1 (centres undefined),–,inactive,–
CN(C)C(=O)c1ccc2oc(-c3ccnc(Cl)c3)nc2c1,–,inactive,–
COc1ccccc1OC(C)(C)C(=O)N1CC(C)(C)[C@@](C)(O)C1,–,inactive,–
CC1(C(=O)N2CCN(c3ccccn3)CC2)CCCc2cnc(Nc3cccnc3)nc21 (centres undefined),-3.53% [at 88.5 µM] (inactive),–,–
O=C(CCn1cnnn1)N1CCC(N2C(=O)C3(CCCC3)C2c2ccccc2)CC1 (centres undefined),–,inactive,–
CN1C[C@@H](C(=O)Nc2ccccc2)[C@H](C2CCNCC2)C1,–,inactive,–
Cc1nn(C(=O)CCC(=O)N2CCC(CCOc3ccccc3)C2)c2ccccc12 (centres undefined),–,inactive,–
O=C(N1CCC(Cc2nc(-c3ccccc3)n[nH]2)C1)C1(c2ccccc2)CC1 (centres undefined),–,inactive,–
CO[C@@H]1COCC[C@H]1NC(=O)c1cn(CCN2CCNCC2)nn1,–,inactive,–
Cc1cc(Nc2cc(N3CCN(C)CC3)nc(Sc3ccc(NC(=O)C4CC4)cc3)n2)n[nH]1,–,–,inactive and 27.3 µM (active)
CC(C)C(=O)NC1CCCc2c1[nH]c1c(Cl)cccc21 (centres undefined),-0.0645% (inactive),–,–
COc1ccc(CC(=O)N2CCN(C(=O)c3nc4cccnc4n(Cc4ccc(OC)cc4)c3=O)CC2)cc1,–,inactive,–
CCOC(=O)C1CCN(C(=O)c2nc3sccn3c2-c2ccc(OC)cc2)CC1,–,inactive [at 88.5 µM],–
Cc1ccccc1CN1CCCn2nc(C)c(-c3cccnc3N3CCOCC3)c21,–,inactive [at 88.5 µM],–

SMILES,"activity change, negative = inhibition",outcome,Potency
Cc1cc(Cl)ccc1S(=O)(=O)N1CCn2c(nn(CC3CC3)c2=O)C1,1.51% (inactive),–,–
O=C(CCc1nnn2c1CN(C(=O)NCc1ccc(F)cc1)CC2)N1CCOCC1,–,inactive,–
CN(CC1CCOCC1)C(=O)c1ccccc1,-2.97% (inactive),–,–
CN(Cc1cccnc1)C(=O)CC(c1ccccc1)c1ccc(Cl)cc1 (centres undefined),-5.94% (inactive),–,–
O=C(C1CCC1)N1CCC(n2cnnc2C2CC2)CC1,-0.859% (inactive),–,–
COc1ccc(-n2nc(C)c([C@H]3C=C[C@@H](OC(=O)Nc4cccc(F)c4)C3)c2C)cc1,-5.57% [at 88.5 µM] (inactive),–,–
CC1=C(C(=O)OC(C)(C)C)C(c2ccccc2F)N2C(CC(=O)N3CCCC3)=CSC2=N1 (centres undefined),–,inactive,–
COCc1cc(C[C@@H]2C[C@H](NC(=O)Nc3ccccc3)C2(C)C)no1,-3.55% [at 88.5 µM] (inactive),–,–
COc1ccc(C(=O)N2C[C@@H](Oc3cccnc3)C[C@H]2C(=O)N2CCOCC2)cc1,–,inactive,–
CC[C@H]1CN(S(=O)(=O)c2ccc(OC)cc2)CC[C@H]1CC(=O)Nc1ccccc1,-8.11% [at 88.5 µM] (inactive),–,–
COc1cccc(-c2cccc(C(=O)N3CCN(C(=O)Cc4ccc(F)cc4)CC3)c2)c1,-11.3% (inactive),–,–
CC(C)Cn1c(=O)c(C(=O)N2CCN([S+](=O)([O-])c3cccc(C(F)(F)F)c3)CC2)nc2cccnc21,–,inactive,–
CC(=O)N1CC2(CCN(Cc3cccnc3)CC2)Cc2ccccc21,–,inactive,–
CCC(=O)Nc1cc(C(=O)NCc2ccc(N3CCOCC3)cc2)c2ccc(C)nc2c1,–,inactive,–
COc1ccccc1Nc1ncc2c(n1)CN(C(=O)COc1ccccc1)CCN2,–,inactive [at 88.5 µM],–
O=C1NCCOCCN(S(=O)(=O)c2cccs2)[C@@H]2CCCC[C@H]12,3.21% (inactive),–,–
COc1cccc(CN2C(=O)OC3(CCN(C(=O)c4scnc4C)CC3)C2(C)c2cccnc2)c1 (centres undefined),–,inactive,–
CN(C)[C@H]1CCCCN(CC2CCC(N)CC2)C1 (some centres undefined),2.48% (inactive),–,–
O=C(c1cc(Cl)ccc1F)N1CCN(c2cc(C(F)(F)F)ncn2)CC1,2.26% (inactive),–,–
Cc1ccc(NC(=O)C2CCc3nnc(C4CCN(C(=O)NC(C)(C)C)CC4)n32)cc1 (centres undefined),–,inactive,–
CC(=O)c1ccc(NC(=O)O[C@@H]2CO[C@H]3[C@@H]2OC[C@@H]3Nc2nccc(-c3ccco3)n2)cc1,-11.1% (inactive),–,–
COCCN1C[C@H]2CN(C(=O)c3ccc(C(F)(F)F)cc3)CCN2C1=O,3.47% [at 88.5 µM] (inactive),–,–
COCCN1C(=O)N(CCc2ccccc2)C(=O)C12CCN(C/C=C/c1ccccc1)CC2,0.511% (inactive),–,–
O=C(NCC(F)(F)F)c1nc2cccnc2n(CCc2ccccc2)c1=O,–,inactive,–
